Test results reported in PubChem BioAssay (EPA / NIEHS).
“And” between values parts separate entries of the source, which are not always exact repeats. Equal values may be shown once. The source made the active and inactive calls. Rule for the calls: active = hit-call score of the fitted dose curve at least 0.9, where 1 is the maximum; inactive = score below 0.9.

How the values were obtained:
[1] = ATG_M_32_CIS: Attagene CIS-FACTORIAL HepG2 Assay for M32 Transcription Factor (Internal Marker) (AID 2282949); conditions: HepG2 Attagene cis-factorial M32 reporter, mRNA; actives raise or lower the signal;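 note: background control marker of the multiplexed CIS panel rather than a real target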
Outline: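 Using DMSO as baseline, bidirectional curve fits were applied to reporter mRNA signals. These came from transiently transfected HepG2 cells exposed for 24 h, with RNA analysed by RT-PCR, FAM primer extension, HpaI digestion and CE.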

[2] = ATG_M_06_CIS: Attagene CIS-FACTORIAL HepG2 Assay for M06 Transcription Factor (Internal Marker) (AID 2282950); conditions: HepG2 Attagene CIS-FACTORIAL M06 internal marker reporter; actives raise or lower the signal
Outline: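 HepG2 liver cells, 24 h exposure. Reporter transcripts from transfected cis-element constructs quantified by RT-PCR/capillary electrophoresis fluorescence. Bidirectional curve fit against DMSO.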

[3] = biological target: Hepatocyte nuclear factor 6 (Homo sapiens) (UniProt Q9UBC0); test: ATG_HNF6_CIS: Attagene CIS-FACTORIAL HepG2 Assay for human Hepatocyte Nuclear Factor 6 (HNF6) (AID 2282952); conditions: HepG2 Attagene cis-factorial HNF6 reporter transcription; actives raise or lower the signal
Outline: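 Endogenous factor activity read in transiently transfected HepG2 via promoter-regulated reporter transcripts. RNA harvested 24 h post-dosing, reverse-transcribed, PCR-amplified, FAM-labelled, HpaI-digested and resolved by capillary electrophoresis; fitted in both directions against DMSO.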

[4] = biological target: Heat shock factor protein 1 (Homo sapiens) (UniProt Q00613); test: ATG_HSE_CIS: Attagene CIS-FACTORIAL HepG2 Assay for human Heat Shock Transcription Factor 1 (HSE) (AID 2282953); conditions: HepG2 HSE cis-reporter, Attagene RNA transcription; actives raise or lower the signal
Outline: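 Endogenous transcription factor activity captured via cis-promoter reporter units transfected into HepG2; treatment lasted 24 h. Fluorescence intensity of reporter fragments analysed with bidirectional curve fitting, DMSO baseline.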

[5] = ATG_MRE_CIS: Attagene CIS-FACTORIAL HepG2 Assay for human Metal Responsive Element (MRE) (AID 2282954); conditions: HepG2 MRE cis-reporter transcription, Attagene multiplex; actives raise or lower the signal
Outline: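 Multiplexed cis-reporter assay in human HepG2 liver cells, 24 h incubation with test chemical. Reporter transcripts measured by RT-PCR and capillary electrophoresis; values from bidirectional curve fitting versus DMSO.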

[6] = ATG_PBREM_CIS: Attagene CIS-FACTORIAL HepG2 Assay for human Phenobarbital-responsive Enhancer Module (PBREM) (AID 2282955); conditions: HepG2 PBREM cis-reporter, Attagene multiplexed transcription; actives raise or lower the signal
Outline: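 Fluorescence of labelled reporter cDNA fragments, resolved by capillary electrophoresis, gives mRNA induction in transfected HepG2 cells treated for 24 h; DMSO serves as negative control and baseline.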

[7] = biological target: Paired box protein Pax-6 (Homo sapiens) (UniProt P26367); test: ATG_Pax6_CIS: Attagene CIS-FACTORIAL HepG2 Assay for human Paired Box 6 (PAX6) (AID 2282956); conditions: HepG2 CIS-FACTORIAL PAX6 reporter transcription, RNA readout; actives raise or lower the signal
Outline: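 Read-out is reporter transcript level, measured by RT-PCR with fluorescent primer extension and capillary electrophoresis after 24 h dosing of transfected HepG2 cells. Activity in either direction fitted relative to DMSO control.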

[8] = ATG_PXRE_CIS: Attagene CIS-FACTORIAL HepG2 Assay for human Pregnane X Receptor Element (PXRE) (AID 2282957); conditions: HepG2 Attagene CIS-FACTORIAL PXRE reporter, mRNA; actives raise or lower the signal
Outline: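 Reporter transcripts under endogenous PXR-responsive cis-regulation quantified from total RNA of transfected HepG2 cells 24 h post-dosing, via RT-PCR with fluorescent primer extension and capillary electrophoresis. Gain or loss of signal fitted against DMSO baseline.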

[9] = ATG_PPRE_CIS: Attagene CIS-FACTORIAL HepG2 Assay for human Peroxisome Proliferator-activated Response Element (PPRE) (AID 2282958); conditions: HepG2 PPRE cis-element reporter, Attagene transcription factor profiling; actives raise or lower the signal
Outline: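 Cells are first transfected transiently with the multiplexed reporter library, then dosed for 24 h. Total RNA is reverse-transcribed, amplified, fluorescently end-labeled and HpaI-cut before capillary electrophoresis; activity is fitted bidirectionally against DMSO controls.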

[10] = ATG_RORE_CIS: Attagene CIS-FACTORIAL HepG2 Assay for human RAR-related Orphan Receptor Element (RORE) (AID 2282959); conditions: HepG2 Attagene cis-factorial RORE reporter, mRNA; actives raise or lower the signal
Outline: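 Cells were HepG2 carrying transfected cis-regulated reporter constructs, dosed for 24 hours. Total RNA was reverse-transcribed and reporter cDNA amplified, fluorescently labeled and sized by capillary electrophoresis. Activity was fitted bidirectionally relative to DMSO.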

[11] = ATG_Sox_CIS: Attagene CIS-FACTORIAL HepG2 Assay for human SRY-box transcription factor (SOX) (AID 2282960); conditions: HepG2 Attagene cis-factorial SOX reporter, mRNA; actives raise or lower the signal
Outline: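 Transient MRTU transfection of HepG2; 24 h compound incubation; TriZol RNA, oligo(dT) RT, PCR, 6-FAM primer extension, HpaI cut, CE. Bidirectional fit, DMSO = baseline.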

[12] = biological target: Transcription factor Sp1 (Homo sapiens) (UniProt P08047); test: ATG_Sp1_CIS: Attagene CIS-FACTORIAL HepG2 Assay for human Specificity Protein 1 (Sp1) (AID 2282961); conditions: HepG2 Sp1 cis-reporter transcription, actives raise or lower the signal
Outline: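 Endogenous Sp1 activity was gauged in human liver HepG2 cells bearing transfected reporter units under a cis-regulating promoter. After 24 h dosing, reporter mRNA was quantified by RT-PCR with capillary electrophoresis, and activity fitted bidirectionally versus DMSO.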

[13] = ATG_SREBP_CIS: Attagene CIS-FACTORIAL HepG2 Assay for human Sterol Regulatory Element Binding (SREBP) (AID 2282962); conditions: HepG2 Attagene cis-factorial SREBP reporter, mRNA; actives raise or lower the signal
Outline: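 Endogenous SREBP activity read as cis-element-driven reporter transcript in transiently transfected HepG2, 24 h post-dosing; quantified via RT-PCR plus capillary electrophoresis of fluorescent fragments. Gain or loss of signal fitted relative to DMSO baseline.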

[14] = biological target: Signal transducer and activator of transcription 3 (Homo sapiens) (UniProt P40763); test: ATG_STAT3_CIS: Attagene CIS-FACTORIAL HepG2 Assay for human Signal Transducer and Activator of Transcription 3 (STAT3) (AID 2282963); conditions: HepG2, Attagene cis-factorial STAT3 reporter transcription; actives raise or lower the signal
Outline: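 Cis-factorial format: endogenous transcription factors in HepG2 drive transfected reporter units. After 24 h treatment, reporter RNA was reverse-transcribed, amplified, FAM-labelled and HpaI-digested before CE analysis; activity scored in both directions against DMSO.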

[15] = ATG_TA_CIS: Attagene CIS-FACTORIAL HepG2 Assay for human TA Basal Promoter (AID 2282964); conditions: HepG2 Attagene CIS-factorial TA basal promoter reporter; actives raise or lower the signal
Outline: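 Fluorescence from labelled RT-PCR reporter fragments, separated by capillary electrophoresis, gives the signal. Cells: HepG2 transiently carrying multiple reporter units, 24 h chemical dosing. Gain or loss relative to DMSO.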

[16] = ATG_TCF_b_cat_CIS: Attagene CIS-FACTORIAL HepG2 Assay for human T-Cell-Factor with beta-catenin (TCF/b-cat) (AID 2282965); conditions: HepG2 TCF/beta-catenin cis-reporter transcription, actives raise or lower the signal
Outline: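 Endogenous TCF/LEF activity read as reporter transcript level via RT-PCR and capillary electrophoresis fluorescence in transfected HepG2, 24 h exposure; gain or loss of signal fitted against DMSO controls.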

[17] = ATG_TAL_CIS: Attagene CIS-FACTORIAL HepG2 Assay for human TAL Basal Promoter (AID 2282966); conditions: HepG2 Attagene cis-factorial TAL promoter reporter; actives raise or lower the signal;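 note: background control endpoint measuring basal TAL promoter reporter mRNA not a specific factor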
Outline: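 Background-control endpoint: basal TAL promoter reporter transcripts in transiently transfected HepG2, measured 24 h after dosing. Read-out by RT-PCR with fluorescent primer extension and capillary electrophoresis; gain or loss of signal fitted relative to DMSO.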

[18] = ATG_VDRE_CIS: Attagene CIS-FACTORIAL HepG2 Assay for human Vitamin D Receptor Element (VDRE) (AID 2282968); conditions: HepG2 VDRE cis-reporter transcription, actives raise or lower the signal
Outline: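 Measures endogenous factor activity through cis-element-driven reporter transcripts in transiently transfected HepG2. Cells are treated 24 h; reporter mRNA is quantified by RT-PCR and capillary electrophoresis; fitting is bidirectional.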

[19] = ATG_TGFb_CIS: Attagene CIS-FACTORIAL HepG2 Assay for human Transforming Growth Factor (TGF) (AID 2282967); conditions: HepG2 Attagene CIS TGFb reporter, mRNA transcription; actives raise or lower the signal
Outline: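 Bidirectional fitting relative to DMSO gave the endpoint. Underlying data: reporter mRNA from HepG2 cells carrying transiently transfected cis-regulated reporter constructs, harvested 24 h after dosing and analyzed by RT-PCR and capillary electrophoresis.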

[20] = biological target: Hypoxia-inducible factor 1-alpha (Homo sapiens) (UniProt Q16665); test: ATG_HIF1a_CIS: Attagene CIS-FACTORIAL HepG2 Assay for human Hypoxia Inducible Factor 1 (HIF1A) (AID 2282951); conditions: HepG2 Attagene cis-factorial HIF1a reporter transcription; actives raise or lower the signal
Outline: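 Measures endogenous transcription-factor activity through cis-regulated reporter mRNA in HepG2. Cells dosed 24 h; transcripts quantified by RT-PCR with 6-FAM-labelled products separated by capillary electrophoresis; DMSO serves as negative control.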

Measured: AC50

Paired box protein Pax-6 (Homo sapiens), sequence (P26367 whole entry, looked up): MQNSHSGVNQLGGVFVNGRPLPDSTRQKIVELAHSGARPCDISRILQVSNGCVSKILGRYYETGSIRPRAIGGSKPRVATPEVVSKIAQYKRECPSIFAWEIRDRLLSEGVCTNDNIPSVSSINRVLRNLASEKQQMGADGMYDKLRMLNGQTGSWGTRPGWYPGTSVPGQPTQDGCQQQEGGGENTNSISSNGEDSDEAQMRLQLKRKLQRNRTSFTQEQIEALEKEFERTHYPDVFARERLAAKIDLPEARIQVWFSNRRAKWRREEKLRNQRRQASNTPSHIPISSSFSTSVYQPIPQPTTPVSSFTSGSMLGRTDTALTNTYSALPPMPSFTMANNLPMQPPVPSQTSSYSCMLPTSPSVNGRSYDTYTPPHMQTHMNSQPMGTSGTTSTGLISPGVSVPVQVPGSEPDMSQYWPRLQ
Heat shock factor protein 1 (Homo sapiens), sequence (Q00613 whole entry, looked up, the tested form may be a part): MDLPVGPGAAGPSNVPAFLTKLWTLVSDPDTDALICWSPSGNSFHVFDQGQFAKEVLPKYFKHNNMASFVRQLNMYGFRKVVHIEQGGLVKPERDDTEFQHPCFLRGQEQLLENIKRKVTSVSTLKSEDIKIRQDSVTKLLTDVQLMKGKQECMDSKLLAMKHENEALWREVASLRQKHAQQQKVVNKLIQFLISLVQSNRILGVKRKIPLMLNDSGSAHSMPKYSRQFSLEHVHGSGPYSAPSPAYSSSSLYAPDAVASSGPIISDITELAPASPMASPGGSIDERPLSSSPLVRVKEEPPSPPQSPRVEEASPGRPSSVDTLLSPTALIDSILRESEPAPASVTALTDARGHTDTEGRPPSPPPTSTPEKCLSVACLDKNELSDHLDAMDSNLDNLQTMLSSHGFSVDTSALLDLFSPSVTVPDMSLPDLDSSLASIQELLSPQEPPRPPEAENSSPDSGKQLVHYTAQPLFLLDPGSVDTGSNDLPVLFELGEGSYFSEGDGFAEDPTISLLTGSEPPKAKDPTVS
Hepatocyte nuclear factor 6 (Homo sapiens), sequence (Q9UBC0 whole entry, looked up): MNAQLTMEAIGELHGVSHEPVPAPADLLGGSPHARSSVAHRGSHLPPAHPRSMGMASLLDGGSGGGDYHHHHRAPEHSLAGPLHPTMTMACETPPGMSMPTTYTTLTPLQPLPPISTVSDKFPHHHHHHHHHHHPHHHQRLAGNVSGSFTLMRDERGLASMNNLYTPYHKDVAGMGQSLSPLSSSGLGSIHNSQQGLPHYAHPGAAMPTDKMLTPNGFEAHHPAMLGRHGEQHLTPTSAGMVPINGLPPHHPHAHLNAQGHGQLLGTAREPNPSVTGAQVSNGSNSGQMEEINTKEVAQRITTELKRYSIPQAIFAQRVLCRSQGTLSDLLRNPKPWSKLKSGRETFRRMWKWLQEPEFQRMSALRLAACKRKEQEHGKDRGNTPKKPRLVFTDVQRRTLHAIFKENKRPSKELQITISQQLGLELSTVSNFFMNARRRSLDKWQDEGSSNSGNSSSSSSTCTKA
Transcription factor Sp1 (Homo sapiens), sequence (P08047 whole entry, looked up): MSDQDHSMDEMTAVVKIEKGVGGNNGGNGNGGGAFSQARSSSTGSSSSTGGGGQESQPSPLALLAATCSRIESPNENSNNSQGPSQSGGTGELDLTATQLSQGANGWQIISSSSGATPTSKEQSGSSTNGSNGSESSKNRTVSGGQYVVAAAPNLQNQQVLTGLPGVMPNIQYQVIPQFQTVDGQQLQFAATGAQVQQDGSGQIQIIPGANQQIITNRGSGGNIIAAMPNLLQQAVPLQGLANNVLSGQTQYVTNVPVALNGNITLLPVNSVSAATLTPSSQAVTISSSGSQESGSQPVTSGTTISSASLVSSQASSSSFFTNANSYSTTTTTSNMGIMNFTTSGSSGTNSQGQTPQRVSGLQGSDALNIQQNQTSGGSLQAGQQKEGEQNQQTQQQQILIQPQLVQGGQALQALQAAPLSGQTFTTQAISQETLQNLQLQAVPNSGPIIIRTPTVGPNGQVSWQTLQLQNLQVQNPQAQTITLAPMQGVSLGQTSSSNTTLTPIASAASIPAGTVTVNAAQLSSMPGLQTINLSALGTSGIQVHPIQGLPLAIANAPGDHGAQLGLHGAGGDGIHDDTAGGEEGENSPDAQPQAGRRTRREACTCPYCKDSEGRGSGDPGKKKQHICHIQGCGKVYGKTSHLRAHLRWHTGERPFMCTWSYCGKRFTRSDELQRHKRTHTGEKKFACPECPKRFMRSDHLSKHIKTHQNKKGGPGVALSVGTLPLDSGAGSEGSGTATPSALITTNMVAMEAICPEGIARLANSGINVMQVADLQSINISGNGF
Signal transducer and activator of transcription 3 (Homo sapiens), sequence (P40763 whole entry, looked up): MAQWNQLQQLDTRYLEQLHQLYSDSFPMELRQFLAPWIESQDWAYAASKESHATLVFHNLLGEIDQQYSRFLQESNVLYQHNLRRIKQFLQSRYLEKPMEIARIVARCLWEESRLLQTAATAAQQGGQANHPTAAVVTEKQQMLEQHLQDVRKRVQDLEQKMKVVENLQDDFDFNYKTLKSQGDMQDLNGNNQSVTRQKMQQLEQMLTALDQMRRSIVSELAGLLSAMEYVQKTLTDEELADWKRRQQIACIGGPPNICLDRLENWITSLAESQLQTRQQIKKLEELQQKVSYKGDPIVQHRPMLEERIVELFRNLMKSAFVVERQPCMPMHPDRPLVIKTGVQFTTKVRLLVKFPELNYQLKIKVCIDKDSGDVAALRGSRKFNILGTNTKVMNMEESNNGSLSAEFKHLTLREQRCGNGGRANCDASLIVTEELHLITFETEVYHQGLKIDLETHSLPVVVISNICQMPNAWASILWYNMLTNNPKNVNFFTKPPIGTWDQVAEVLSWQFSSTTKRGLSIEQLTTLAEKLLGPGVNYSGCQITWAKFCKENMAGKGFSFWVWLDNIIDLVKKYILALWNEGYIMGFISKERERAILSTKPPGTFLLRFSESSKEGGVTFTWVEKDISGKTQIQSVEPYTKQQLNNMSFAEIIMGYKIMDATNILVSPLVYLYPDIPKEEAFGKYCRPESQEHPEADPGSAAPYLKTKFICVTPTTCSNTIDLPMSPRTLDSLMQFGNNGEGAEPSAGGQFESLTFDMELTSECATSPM
Hypoxia-inducible factor 1-alpha (Homo sapiens), sequence (Q16665 whole entry, looked up): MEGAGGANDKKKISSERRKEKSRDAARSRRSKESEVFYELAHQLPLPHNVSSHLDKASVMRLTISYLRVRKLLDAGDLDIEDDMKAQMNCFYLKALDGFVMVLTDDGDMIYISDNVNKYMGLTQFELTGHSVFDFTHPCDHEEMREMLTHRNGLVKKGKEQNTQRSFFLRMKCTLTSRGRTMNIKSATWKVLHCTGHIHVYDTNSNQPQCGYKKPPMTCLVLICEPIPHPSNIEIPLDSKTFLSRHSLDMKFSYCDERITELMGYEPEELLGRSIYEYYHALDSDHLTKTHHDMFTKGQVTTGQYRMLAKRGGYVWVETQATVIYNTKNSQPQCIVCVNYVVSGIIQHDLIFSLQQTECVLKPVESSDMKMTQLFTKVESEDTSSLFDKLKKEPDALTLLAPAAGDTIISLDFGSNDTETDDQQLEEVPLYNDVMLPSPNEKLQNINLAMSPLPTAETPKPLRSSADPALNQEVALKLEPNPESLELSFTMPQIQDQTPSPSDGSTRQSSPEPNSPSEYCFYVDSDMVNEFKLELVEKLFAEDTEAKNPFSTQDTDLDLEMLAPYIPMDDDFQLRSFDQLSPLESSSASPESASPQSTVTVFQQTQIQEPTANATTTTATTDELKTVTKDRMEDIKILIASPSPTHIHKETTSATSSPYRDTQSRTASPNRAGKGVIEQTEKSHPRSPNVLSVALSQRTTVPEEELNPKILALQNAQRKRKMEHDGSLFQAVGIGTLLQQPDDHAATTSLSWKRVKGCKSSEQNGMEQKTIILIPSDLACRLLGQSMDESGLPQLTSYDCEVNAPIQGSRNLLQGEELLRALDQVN

NC(=O)CCl
active: [8] 27.2 µM
not listed: [19] | [20]
inactive: all other assays above

Clc1cnc(Oc2ccc(Oc3ncc(Cl)cc3Cl)cc2)c(Cl)c1
active: [8] 9.96 µM | [18] 20 µM
not listed: [4] | [20]
inactive: all other assays above

CCNc1nc(NCC)nc(SC)n1
active: [8] 27.9 µM
not listed: [9] | [20]
inactive: all other assays above

COC(F)(C(F)(F)C(F)(F)F)C(F)(C(F)(F)F)C(F)(F)F (configuration not stated)
not listed: [17] | [19] | [20]
inactive: all other assays above

O=C(NC(=O)c1c(F)cccc1F)Nc1cc(Cl)c(F)c(Cl)c1F
active: [8] 20.2 µM
not listed: [20]
inactive: all other assays above

CNC(=O)O/N=C/C(C)(C)S(C)(=O)=O
not listed: [9] | [18] | [20]
inactive: all other assays above

N#Cc1cccnc1
not listed: [4] | [8] | [20]
inactive: all other assays above

Cc1cc(C)cc(C)c1
not listed: [6] | [9] | [16] | [20]
inactive: all other assays above

O=C1C[C@@H]2OCC=C3CN4CC[C@]56c7ccccc7N1[C@H]5[C@H]2[C@H]3C[C@H]46
active: [8] 44.6 µM and 10.9 µM
not listed: [4] | [9] | [17] | [18] | [20]
inactive: all other assays above

CCCCOC(C)=O
not listed: [4] | [6] | [7] | [8] | [17] | [18]
inactive: all other assays above

OCCCCO
active: [8] 59 µM
not listed: [7] | [17] | [20]
inactive: all other assays above

O=C(O)CC(O)(CC(=O)O)C(=O)O
not listed: [4] | [19] | [20]
inactive: all other assays above

C[C@H]1C(=O)O[C@@H]2CCN3CC=C(COC(=O)[C@](C)(O)[C@]1(C)O)[C@H]23
not listed: [6] | [8] | [20]
inactive: all other assays above

O=C(NC(=O)c1c(F)cccc1F)Nc1ccc(Cl)cc1
not listed: [7] | [8] | [20]
inactive: all other assays above
